# Compound activity from PubChem.
# PolyA inh: polyadenylation inhibitors in yeast reporter cells, primary screen, luminescence, S. cerevisiae; S. cerevisiae SKY197-pL101 polyadenylation reporter, beta-gal luminescence; efflux-impaired pdr1/pdr3 knockout yeast; score 100 = 6 SD above DMSO; 300,000 compounds, 0.02% hits; activity score, % at 12 µM; AID 1875, 2009;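 active = lowest replicate activity score at least 50, where 100 means six control SD above control mean; inconclusive = lowest score under 50 but half or more replicates reach 50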;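 note: yeast exposed to compound for 9 h at 30 °C; higher score means more reporter readthrough which indicates perturbed polyadenylation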
# AHR activator: AHR activators, primary screen, cell-based, luminescence, luciferase reporter, human; Aryl hydrocarbon receptor (Homo sapiens), P35869; AHR-responsive luciferase reporter cells; activation, % at 5 µM; 320,000 compounds, 2.5% hits; AID 2796, 2010; in the data active = activation above about 47%;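 note: 0% = vehicle wells and 100% = reference agonist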
# Target sequence (P35869 whole entry, looked up): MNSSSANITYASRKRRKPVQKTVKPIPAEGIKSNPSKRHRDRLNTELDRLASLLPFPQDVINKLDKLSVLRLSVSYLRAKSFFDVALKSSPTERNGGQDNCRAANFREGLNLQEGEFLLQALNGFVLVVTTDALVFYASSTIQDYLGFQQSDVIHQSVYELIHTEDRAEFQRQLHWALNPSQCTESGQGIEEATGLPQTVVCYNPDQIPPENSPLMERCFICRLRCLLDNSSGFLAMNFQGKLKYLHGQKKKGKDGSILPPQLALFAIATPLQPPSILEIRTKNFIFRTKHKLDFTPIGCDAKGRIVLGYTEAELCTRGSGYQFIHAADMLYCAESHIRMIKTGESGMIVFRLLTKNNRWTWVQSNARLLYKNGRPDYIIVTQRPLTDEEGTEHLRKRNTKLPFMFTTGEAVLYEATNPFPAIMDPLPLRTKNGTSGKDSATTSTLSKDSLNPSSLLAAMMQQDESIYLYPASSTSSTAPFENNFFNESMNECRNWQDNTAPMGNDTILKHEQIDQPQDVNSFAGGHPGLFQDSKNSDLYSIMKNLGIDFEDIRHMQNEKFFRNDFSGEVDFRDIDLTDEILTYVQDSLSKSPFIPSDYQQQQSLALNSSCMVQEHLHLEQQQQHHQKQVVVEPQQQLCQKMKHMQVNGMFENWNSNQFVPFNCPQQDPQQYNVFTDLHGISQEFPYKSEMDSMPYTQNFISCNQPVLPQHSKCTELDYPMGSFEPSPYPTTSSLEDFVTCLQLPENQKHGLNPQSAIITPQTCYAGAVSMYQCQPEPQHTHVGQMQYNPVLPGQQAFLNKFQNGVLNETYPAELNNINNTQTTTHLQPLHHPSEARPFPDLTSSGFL
# HIF act: HIF pathway transcriptional activators, primary screen, cell-based, U2OS HRE-luciferase, luminescence. U2OS HRE-luciferase reporter; normalized: DMSO 0%, desferrioxamine 100%. activation, % at 7.5 µM (by protocol). 300,000 compounds, 0.32% hits. AID 1910, 2009;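 active = mean activation of at least 10% of the iron chelator positive control signal, with at least half of replicates also reaching 10%; inconclusive = mean and replicate majority disagree about reaching 10%; inactive = mean and most replicates under 10%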
# Platelet DG rel: inhibitors of platelet dense granule secretion, primary screen, cell-based, MLPCN, human platelets | human platelet-rich plasma, SFLLRN dense granule ATP release, luminescence | inhibition, %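 (compounds screened at 7.5 µM in platelet-rich plasma)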 | 300,000 compounds, 0.22% hits | AID 1663, 2009;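 active = mean replicate score, as percent of positive control, at or above 50; inconclusive = mean below 50 but at least one replicate at or above 50; inactive = mean and every replicate below 50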
# pCIP destab: p/CIP-EGFP fusion destabilizers, primary screen, fluorescence, F442A cells | 290,000 compounds, 0.01% hits | 16 h | decrease of EGFP signal, % at 10 µM;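 active = EGFP signal decrease of at least 30% at 10 µM or well 3 SD below plate mean, unless failing retest; inactive = the rest, including hits failing retest or dose response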
# AHR act cf: AHR activators, confirmation, cell-based, luminescence, luciferase reporter, human; 2,300 compounds, 87% hits; activation, % at 9 µM; shares compounds with AHR activator; human cells, AHR-responsive luciferase reporter; in the data active = activation above about 49%;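 note: HepG2 hepatoma cells carrying a DRE-driven firefly luciferase reporter; 0% = vehicle wells and 100% = reference agonist wells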
# PXR act counter: human PXR activators, counter-screen for AHR activator project, cell-based, luciferase luminescence | cell-based PXR reporter | activation, % at 11.6 µM | 2,300 compounds, 88% hits | shares compounds with AHR activator; in the data active = activation above about 11%;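 note: human hepatoma DPX-2 cells expressing full-length human PXR; 0% = DMSO and 100% = reference agonist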
# Starred values were filed as active, the others as inactive; u = inconclusive; x = not tested or not shown. Hits are enriched below; roughly 2.8% of the tested compounds scored in any of these assays.
SMILES,PolyA inh,AHR activator,HIF act,Platelet DG rel,pCIP destab,AHR act cf,PXR act counter
COc1ccc(/C=C(\C#N)c2cc(OC)c(OC)cc2[N+](=O)[O-])cc1,8,13,0,15,-17,x,x
COc1ccccc1CNC(=O)COc1ccc(S(=O)(=O)N2CCCC2)cc1,9,25,1,6,12,x,x
CCn1nnnc1NC(=O)c1cc(OC)c(OC)c(OC)c1,-6,128*,0,2,-16,101*,11*
O=C(N=Nc1c(O)n(C2OC(=O)c3ccccc32)c2ccccc12)c1ccco1 (stereo unspecified),-20,2,0,0,-15,x,x
O=C(C[n+]1cc2ccccc2c2ccccc21)c1ccccc1,9,87*,0,22,-3,93*,55*
Cc1ccc(/C=N/Nc2ccnc3cc(Cl)ccc23)c(C)c1,9,87*,-1,-7,-1,16,16*
COc1cc(/C=N\Nc2nc3ccccc3o2)cc(OC)c1OC,-7,12,2,-2,-18,x,x
CC(=O)n1c2ccccc2c2nc(NC(C)C)sc21,1,45,1,-4,-10,x,x
O=C(O)c1cc(-c2ccc3c(c2)OCO3)nc2ccccc12,19,6,1,-1,-17,x,x
O=C(N/N=C/c1c(Cl)cccc1Cl)c1ccccc1F,-18,60*,1,7,3,x,x
Cc1ccc2c(c1)c1nc3ccccc3nc1n2C,-44,88*,2,9,-1,117*,x
OC(CN1CCC(Cc2ccccc2)CC1)c1ccccc1 (stereo unspecified),-39,3,1,0,-12,x,x
Cn1c2ccccc2c(=O)c2cc(C#Cc3ccccn3)ccc21,-19,96*,3,7,-5,115*,28*
C=C1c2cc3c(cc2NC(=S)N1Cc1ccccc1)OCO3,-12,86*,4,-4,-1,65*,145*
Oc1c(C(c2ccc(F)cc2)N2CCc3ccccc3C2)sc2ncnn12 (stereo unspecified),7,96*,0,0,5,78*,34*
Cc1ccc(-c2nc3ncccc3o2)cc1NC(=O)C(C)(C)C,9,91*,-5,6,-5,91*,32*
CCOC(=O)c1ccc(NC(=O)NC2CCN(CC(=O)NCc3ccc4c(c3)OCO4)CC2)cc1,-7,4,0,-4,-2,x,x
Cc1ccc(NC(=O)c2oc3ccccc3c2NC(=O)C2CC2)cc1,4,122*,0,-39,-5,65*,32*
N/C(=N\OC(=O)c1ccccc1[N+](=O)[O-])c1cccnc1,5,138*,3,6,-12,76*,29*
O=C(c1cc2cc(F)ccc2[nH]1)N1CCN(Cc2ccc3c(c2)OCO3)CC1,1,18,0,u,-6,x,x
CCN(/N=C/C=C/c1ccccc1)c1cc(=O)n(C)c(=O)[nH]1,-15,132*,1,11,4,33,8
CCC(C)Nc1nc(N)c([N+](=O)[O-])c(Nc2cc(OC)ccc2OC)n1 (stereo unspecified),-11,80*,-1,-4,4,127*,76*
CCCCNS(=O)(=O)NC(=O)C1=C(N2CCCC2)COC1=O,x,-2,x,x,x,x,x
C/C(=C\C(=O)c1ccc(Br)cc1)NCc1ccccc1,-8,95*,0,-4,6,29,27*
COc1cc2c(cc1NC(=O)/C=C/c1cc(OC)c(OC)c(OC)c1)oc1ccccc12,8,88*,1,0,1,53*,10*
SMILES,PolyA inh,AHR activator,HIF act,Platelet DG rel,pCIP destab,AHR act cf,PXR act counter
COc1ccc(NC(=O)Nc2cccc3c2O[C@@H](CN(C)S(=O)(=O)c2cn(C)cn2)[C@@H](C)CN([C@H](C)CO)C3=O)cc1,x,0,x,x,x,x,x
Cc1cnc(NC(=O)c2ccc(-c3nc4ccccc4s3)o2)s1,-26,89*,1,1,13,114*,14*
Cc1ccc(S(=O)(=O)NCC(=O)OCC(=O)NCc2cccs2)cc1,1,-1,0,-28,x,x,x
CCCc1nc(NCc2ccncc2)c2nnn(Cc3ccccc3F)c2n1,-7,81*,1,5,-10,61*,116*
CCn1c(SCC(=O)NCC2CCCO2)nc2c([nH]c3ccccc32)c1=O (stereo unspecified),-19,80*,0,-9,7,88*,80*
Clc1ccc(-c2cn3cc(Cl)ccc3n2)cc1,-24,87*,-10,10,6,124*,19*
COc1ccc(-c2nc(CS(=O)CC(=O)NC3CCCCC3C)c(C)o2)cc1 (stereo unspecified),8,8,0,2,-6,x,x
CSc1nc(C)c2c(n1)N(c1cccc(C)c1)CC2,1,7,0,-54,-17,x,x
COc1cccc(/C=N/Nc2cc(Cl)nc(C)n2)c1O,-1,22,3,5,-2,x,x
O=C(Nc1cccc2nsnc12)c1cccs1,12,5,5,3,-6,x,x
Cn1cccc1/C=N/n1c(-c2ccc(Cl)cc2)n[nH]c1=S,-10,89*,0,-11,-10,81*,25*
CCOCCCN(C)C1CCN(S(=O)(=O)c2csc(C(N)=O)c2)CC1,17,1,0,8,13,x,x
COc1ccccc1-n1c(SCC(=O)Nc2ccc(NC(C)=O)cc2)nc2c([nH]c3ccccc32)c1=O,1,81*,0,-11,9,100*,119*
C=CCNc1nc(N)c([N+](=O)[O-])c(Nc2ccccc2OC)n1,-42,116*,-1,-15,-8,123*,21*
O=C(Cc1ccc([N+](=O)[O-])cc1)NNC(=O)c1ccc2c(c1)OCO2,x,x,x,x,-11,x,x
O=C(Nc1nc2ccccc2s1)c1ccc(OCC2CCCO2)cc1 (stereo unspecified),15,112*,0,3,-14,69*,8
O=Nc1ccc(NOC(=O)c2ccc(Br)cc2)cc1,x,x,x,x,-5,x,x
C=CCN(c1ccccc1)S(=O)(=O)c1cccc(C(=O)N2CC(C)CC(C)C2)c1 (stereo unspecified),-6,0,0,-7,4,x,x
CCCCCCc1cc2cc(S(=O)(=O)c3ccc(F)c(Cl)c3)c(=O)oc2cc1O,8,-1,-1,-3,12,x,x
Cc1c(CN2CCC(n3nccc3NC(=O)C3CC3)CC2)[nH]c2ccccc12,u,85*,0,-10,0,82*,43*
